Source: PubChem (National Center for Advancing Translational Sciences (NCATS))
HP1b binding inh: HP1-beta chromodomain-methylated histone interaction inhibition; P83916; Potency, µM (titrated, usually from 114 µM), without a hit: at the top dose activity change, negative = inhibition, hits mostly inhibitors; actives 0.56% (n = 390,000); AID 540317; AlphaScreen HP1-beta / biotin-H3K9me3 peptide binding; note: nearly all actives have a fitted effect of over 70% in size
Target sequence (P83916 whole entry, looked up): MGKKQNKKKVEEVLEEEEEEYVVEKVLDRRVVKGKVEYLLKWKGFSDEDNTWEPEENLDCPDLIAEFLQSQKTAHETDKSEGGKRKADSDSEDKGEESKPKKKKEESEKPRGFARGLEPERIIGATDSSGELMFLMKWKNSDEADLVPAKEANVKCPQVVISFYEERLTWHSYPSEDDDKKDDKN
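Compound inhibition of the preformed complex between 50 nM HP1-beta and 50 nM biotinylated H3K9me3 peptide was read by AlphaScreen. Buffer was PBS pH 7.4 with 0.01% Tween-20. Incubations ran 30 min at room temperature, with 10 ug/mL donor/acceptor beads.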
BAZ2B block: BAZ2B (human) inhibition | actives 4.4% (n = 360,000) | Q9UIF8 | AID 504333 | AlphaScreen BAZ2B-H3K14Ac peptide displacement | Potency, µM (doses to about 114 µM), without a hit: top-dose activity change, negative = inhibition, usual class: inhibitors; note: % is set by controls: 0 for no effect and ±100 for the full control effect; nearly all actives have a fitted effect of over 60% in size
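Complex of BAZ2B and biotin-H3K14Ac (50 nM apiece) forms over 30 min at RT, then faces library compounds up to 110 uM for another 30 min; AlphaScreen beads added, 20 min dark incubation, luminescence read.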
Sfp inh: inhibitors of Bacillus subtilis Sfp phosphopantetheinyl transferase; Q9F4F7; Biochemical Sfp PPTase activity, qHTS; Potency, µM, for the others: largest response in the series, negative = inhibition, usual class: inhibitors; actives 3.5% (n = 310,000); AID 1490;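 note: the enzyme is Sfp with the accession as filed and its product quenches rhodamine fluorescence; 0% = enzyme reaction without inhibitor and -100% = no enzyme wells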
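With Hepes-Na pH 7.6 buffer containing 10 mM MgCl2, Sfp (15 nM) modified BHQ-2-YbbR (12.5 uM) using rhodamine-CoA (5 uM). Two reads 30 minutes apart at 525/598 nm yielded each well's rate.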
JMJD2A Tudor: inhibitors of human JMJD2A Tudor domain. actives 4.4% (n = 390,000). AID 504339. AlphaScreen JMJD2A-Tudor / H3K4me3 peptide binding. Potency, µM (highest dose often 114 µM), inactives show at the highest dose activity change, negative = inhibition, actives largely listed as inhibitors; note: % is set by controls: 0 for no effect and ±100 for the full control effect; nearly all actives have a fitted effect of over 50% in size
G9a inh: inhibitors of human histone lysine methyltransferase G9a; G9a H3K9 monomethylation, AlphaScreen, 2 h; AID 504332; Potency, µM (highest dose often 102 µM), inactives show top-dose activity, negative = inhibition, actives largely listed as inhibitors; Q96KQ7; actives 8.8% (n = 350,000); note: % is set by controls: 0 for no effect and ±100 for the full control effect; nearly all actives have a fitted effect of over 75% in size
Target sequence (Q96KQ7 913-1193 limits assumed): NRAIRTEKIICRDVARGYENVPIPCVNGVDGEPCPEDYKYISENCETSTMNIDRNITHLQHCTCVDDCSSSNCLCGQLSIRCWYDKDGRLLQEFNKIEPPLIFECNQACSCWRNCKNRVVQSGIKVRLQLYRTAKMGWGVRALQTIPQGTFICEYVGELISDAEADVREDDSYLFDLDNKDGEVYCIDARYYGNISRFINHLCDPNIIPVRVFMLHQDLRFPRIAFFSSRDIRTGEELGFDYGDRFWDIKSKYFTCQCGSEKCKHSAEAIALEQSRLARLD
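Methyltransferase reactions run at room temperature for 2 h (20 nM enzyme, 500 nM biotin-H3K9 peptide, 20 uM SAM) after a 15 min compound preincubation; product detected by AlphaScreen beads and anti-H3K9me1 antibody.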
* = called active by the depositor; ? = inconclusive; . = no result given; [ ] = dose if it differs, or a comment. Most compounds without a hit are left out; they make up all but 12% or so of the library. Calls come from the whole dose curve; as a rule, active = well fitted curve in the direction sought with a large enough effect; inconclusive = small, poorly fitted or top-dose-only effect, or another doubt; inactive = no such curve, though single readings can be large; an effect the other way counts as inactive or inconclusive. Potency is the fitted concentration of half-maximal effect.

SMILES	HP1b binding inh	BAZ2B block	Sfp inh	JMJD2A Tudor	G9a inh
CCOc1ccc(S(=O)(=O)N2CCOCC2)cc1NC(=O)CSCC(=O)Nc1cccc(C)c1	20%	1%	23%	-1%	-38%
COc1ccccc1CNC(=O)C1CCN(S(=O)(=O)c2cn(C)cn2)CC1	16%	-6%	.	-5%	3%[59 µM]
CC[N+]1=CN(c2ccccc2)C(C)=CC1(C)C	-11%	-7%	-12%	?	1.8µM*
Cc1ccc(COc2ccsc2-c2n[nH]c(=S)n2C)cc1	36%	?	-30%	4%	.
CCn1ncc(C2=NOC(C(=O)NCc3ccccc3)C2)c1C (centres undefined)	-8%	1%	79µM*	-1%	45µM*
CSc1nc2nc3c(cc2c(=O)n1-c1ccccc1)COC(C)(C)C3	35%	-16%	4%	1%	50µM*
c1ccc(C2=Nc3ccccc3SC2c2nc3ccccc3[nH]2)cc1 (centres undefined)	.	?	40µM*	.	13µM*
CCCN(CC(=O)Nc1ccccc1C)C(=O)c1ccc(N2CCCCCC2)c([N+](=O)[O-])c1	?	?	3%	?	-10%
O=C1c2ccccc2C(=O)C1(c1ccccc1)N1CCN(c2cccc(C(F)(F)F)c2)CC1	-12%	?	.	?	10µM*
O=C(Nc1ccc(-n2cnnn2)cc1)C1CCC1	0%	66%	-17%	-15%[57.1 µM]	24%
Cc1noc(C)c1NC(=O)N(C)C[C@H]1Oc2ccc(NC(=O)Nc3ccccc3)cc2C(=O)N([C@H](C)CO)C[C@@H]1C	21%	.	.	-18%	.
Cc1c(C(=O)OCC(=O)N2CC(C)CC(C)C2)oc2ccccc12 (centres undefined)	36%	1%	.	4%	-3%
COc1cc(OC)cc(C(=O)Nc2nnc(-c3cccnc3)o2)c1	45%	56µM*	29%	6%	7%
CCOC(=O)c1sc2nc3c(cc2c1N)COC(C)(CC)C3 (centres undefined)	93%	17%	3%	18%	68%[12.7 µM]
CCN1C(=O)/C(=C\c2ccco2)C(C(=O)OC)=C1C	-14%	?	6%	?	?
COc1ccc2c(C)cc(N3CCCCCC3)nc2c1	-19%	22µM*	?	13µM*	?
CCOC(=O)c1c(C)[nH]c(C)c1C(=O)COC(=O)c1cc(OC)c(OC)cc1OC	2%	?	13%	-18%	6%
O=C(Cc1ccccc1)NNC(=S)NC(=O)c1cccnc1	18%	5%	?	25µM*	10µM*
c1ccc(-c2nnc(SCc3nc4ccccc4[nH]3)n2Cc2ccco2)cc1	2%	-7%	-2%	32µM*	.
CC1(c2ccc3c(c2)OCCO3)NC(=O)N(CC(=O)c2ccc[nH]2)C1=O (centres undefined)	45%	?	.	-24%	5%[59 µM]
COc1ccc(-c2ccc(C3C4C=CCC(C)C4C(=O)N3Cc3ccccc3)c(F)c2)cc1OC (centres undefined)	-20%	.	?	-32%	.
COc1ccc(NC(=O)CN2C(=O)/C(=C3\SC(=S)N(C4CCS(=O)(=O)C4)C3=O)c3ccccc32)cc1 (centres undefined)	?	-20%	14µM*	-6%	.
Cc1nn(Cc2ccc(C(=O)NC3CCCCC3)o2)c(C)c1Br	13%	-6%	7%	-15%	-31%[12.7 µM]
CC1CCCCC1NC(=O)CSc1nnnn1C (centres undefined)	-13%	-6%	.	-14%	-30%
S=c1[nH]nc(CCc2ccccc2)n1-c1ccc(Cl)cc1	-19%	-27%	?	?	?
SMILES	HP1b binding inh	BAZ2B block	Sfp inh	JMJD2A Tudor	G9a inh
O=C(CSc1ccc(-c2ccco2)nn1)NCc1ccccc1Cl	37%	1%	-2%	-4%	?
COc1ccc(C2C(C(=O)NCc3ccccn3)CCC(=O)N2c2cc(OC)c(OC)c(OC)c2)cc1 (centres undefined)	37%	-3%	11%	2%	5%
Cc1cc(NS(=O)(=O)c2ccc(Nc3nc(-c4sc(C)nc4C)cs3)cc2)no1	.	-2%	0%	.	-13%
Cc1cc(NCc2ccc3c(c2)OCO3)n2nc(C)nc2n1	24%	10%	8%	-5%	-18%[59 µM]
Cn1cc(Cl)c(C(=O)Nc2nccs2)n1	-11%	-21%	6%	-14%	-4%
N#C/C(=C\c1ccco1)c1nc2ccccc2s1	21%	?	5%	-12%	8.9µM*
CCCn1nnnc1NC(=O)COc1ccc(Br)cc1	40%	79µM*	6%	?	-8%
O=C(Cc1cccc2ccccc12)Nc1nnc(-c2cccc([N+](=O)[O-])c2)s1	26%	-10%	?	-14%	?
Clc1ccc(/C=N/N2CCCCC2)cc1	-12%	-38%	10%	50µM*	-36%[59 µM]
COc1c(OC(C)=O)ccc(/C=C/c2ccc3cccc(OC)c3n2)c1[N+](=O)[O-]	?	?	-3%	?	?
CCCc1cc(=O)n2[nH]c(NC(=O)c3ccc(C(C)(C)C)cc3)nc2n1	45%	2%	.	-4%	12%[59 µM]
Cc1cccc(N2CCN(C(=O)C3CCN(C(=O)c4cc5sccc5n4C)CC3)CC2C)c1 (centres undefined)	-15%	35µM*	.	?	-37%[59 µM]
Clc1ccc(OCc2nn3c(-c4ccco4)nnc3s2)cc1	-20%	?	?	-20%[11.4 µM]	?
O=C(NC1CCCCC1)C1CCCN(S(=O)(=O)c2cccc3cccnc23)C1 (centres undefined)	41%	0%	12%	-6%	9%
Cc1nc(N)sc1C(=O)N1N=N1	6%	-14%	-27%	?	8.9µM*
Cc1ccc(C(=O)OCC(=O)NC(C)c2ccccc2)cc1C (centres undefined)	19%	.	.	-6%	.
S=c1[nH]nc(-c2ccccc2)n1Cc1ccccc1	-3%	-3%	12%	11µM*	4%[2.33 µM]
Cc1[nH]c2ccccc2c1N=Nc1cc(C(=O)O)cc(C(=O)O)c1	-11%	?	-1%	-21%	35µM*
COc1cc([N+](=O)[O-])cc2cc(C(=O)NC(C)(C)C)c(=O)oc12	-5%	?	8%	-15%	.
O=C(NNC(=O)C1CCN(S(=O)(=O)c2ccccc2C(F)(F)F)CC1)c1ccccc1O	32%	-1%	.	-8%	20%
CCOc1cc(/C=C2\SC(=O)N=C2N)ccc1O	23%	4%	-1%	-13%	-20%[59 µM]
COc1ccccc1C(=O)NC(=O)COC(=O)c1nccnc1N	11%	.	.	40µM*	.
COc1cccc(CN2CCNC(=O)C2CC(=O)NCCc2nc(C)c(C)s2)c1OC (centres undefined)	48%	-12%	45µM*	-11%	6%[12.7 µM]
CC(=O)Nc1nnc2n1CCS2	-8%[57 µM]	-4%	.	22µM*	14µM*
